For the assay, the target named is AMP-activated protein kinase, AMPK (Homo sapiens) (UniProt P54646+O43741+P54619+Q9UGJ0+Q9Y478+Q13131+Q9UGI9). The assay is described as follows: AMP-dependent Kinase enzyme assay. An in vitro enzyme assay that detects ADP turnover that is directly proportional to AMPK activity. This uses naive AMPK that is activated during the assay with MK-8722. The format is functional. Set-up: scale not given: direction of the effect not stated beside the values. The settings on record: 30 µM.
Regarding `CC1C(=O)NCCN1CCOc1ccc(C#N)cc1` (stereo unspecified), the Percent Effect was found to be 3.66%.
On to `O=C(Cn1nc2ccccc2n1)N1CCCC(O)(CO)C1` (stereo unspecified), for which the Percent Effect was -6.31%.
The same measure for `CC(C)N1CCC(CC(=O)NCc2cc(O)ncn2)CC1`: -3.46%; for `CC(NCc1cnc(N2CCN(C)CC2)nc1)c1ccc(F)cc1` (stereo unspecified): -1.25%.
Next, `CCc1nnc(CS(=O)(=O)c2ccc(C)c(C)c2)n1C`: 9.9%.
The same measure for `Cn1cc(CN(C(=O)c2ccc3ncsc3c2)C2CC2)cn1`: 10.2%.
As to `Cc1cc(=O)n2nc(Oc3ccc(C#N)cc3Cl)sc2n1`, the Percent Effect was -3.6%.
Regarding `CC(C)N(CC(=O)Nc1cccc(C#N)c1)C1CC1`, the Percent Effect is 0.161%.
`CC(Oc1cccc(Cl)c1)C(=O)Nc1cnn(CC(=O)NC2CC2)c1` (stereo unspecified): the Percent Effect stood at 1.4%.
Consider `COc1cccc(NC(=O)NCC2CCCN(C3CCOCC3)C2)c1` (stereo unspecified), for which the Percent Effect was found to be 6.25%.
Next, `COC(=O)c1ncccc1N1CCCCC1`: 2.81%.
As to `C[C@@H]1CN(Cc2cc3ccccc3n2C)CC[C@]1(C)O`, the Percent Effect was 5.04%.
The same measure for `O=C(NC1CCCN(Cc2c(F)cccc2F)C1)c1cc[nH]n1` (stereo unspecified): -4.83%.
On to `COc1ncc(NCc2ccc(Cl)c(Cl)c2)cc1C(N)=O`, for which the Percent Effect was determined as 18.2%.
For `CCC(C)C(=O)N(Cc1ccccn1)C1CC1` (stereo unspecified), the Percent Effect stood at 2.05%.
Next, `O=C(CCc1ccc(Cl)cc1)N[C@@H]1CC[C@@H](O)[C@@H]1O`: 14.5%; `CN(CC1CCCCO1)c1nc2c(cc1C(N)=O)CCC2` (stereo unspecified): -5.23%; `Cc1[nH]nc(CCC(=O)N2CCc3ncnc(NCCO)c3CC2)c1C`: 3.08%.
In the case of `Cc1noc(C)c1CNC(=O)NCCC(=O)N1CCCc2ccccc21`, the Percent Effect was -2.4%.
As for `Nc1nc(CCCNC(=O)c2ccccc2C2CCNC2)cs1` (stereo unspecified), the Percent Effect was -5.1%.
The same measure for `OC(CNCc1nnc2ccccn12)c1ccc2c(c1)OCCCO2` (stereo unspecified): 9.77%.

(Values after ChEMBL document CHEMBL3988442, “University of Dundee, Small-Polar-MMV Screening Library” (2021).)
